The whole screen tested about 2,400 compounds, of which about 180 (7.5%) were called active. The list comes from a sample in which actives are over-represented; it also holds similar structures and randomly drawn compounds. Unmarked numbers belong to inactive results.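 How the source made its calls: active means readout below zero, meaning a drop past 3 SD under the dofetilide-free negative control mean; inactive means the rest.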

The values below come from PubChem BioAssay AID1946 (Johns Hopkins Ion Channel Center, 2009).

The target of the test is Potassium voltage-gated channel subfamily KQT member 2 (Rattus norvegicus) (UniProt O88943). Nature of the test: rat KCNQ2 channel inhibition by compounds alone, confirmation, counter-screen for hERG block protector project, cell-based, CHO, FluxOR thallium flux (AID 1946). The settings on record: CHO-KCNQ2 cells, FluxOR thallium flux fluorescence; at 10 µM; stronger effect = lower value; zero marks the 3-SD hit cutoff. For orientation: A counterscreen serves to expose hits that act by an unwanted route or on another target.
Chain of Potassium voltage-gated channel subfamily KQT member 2 (Rattus norvegicus) (O88943 whole entry, looked up): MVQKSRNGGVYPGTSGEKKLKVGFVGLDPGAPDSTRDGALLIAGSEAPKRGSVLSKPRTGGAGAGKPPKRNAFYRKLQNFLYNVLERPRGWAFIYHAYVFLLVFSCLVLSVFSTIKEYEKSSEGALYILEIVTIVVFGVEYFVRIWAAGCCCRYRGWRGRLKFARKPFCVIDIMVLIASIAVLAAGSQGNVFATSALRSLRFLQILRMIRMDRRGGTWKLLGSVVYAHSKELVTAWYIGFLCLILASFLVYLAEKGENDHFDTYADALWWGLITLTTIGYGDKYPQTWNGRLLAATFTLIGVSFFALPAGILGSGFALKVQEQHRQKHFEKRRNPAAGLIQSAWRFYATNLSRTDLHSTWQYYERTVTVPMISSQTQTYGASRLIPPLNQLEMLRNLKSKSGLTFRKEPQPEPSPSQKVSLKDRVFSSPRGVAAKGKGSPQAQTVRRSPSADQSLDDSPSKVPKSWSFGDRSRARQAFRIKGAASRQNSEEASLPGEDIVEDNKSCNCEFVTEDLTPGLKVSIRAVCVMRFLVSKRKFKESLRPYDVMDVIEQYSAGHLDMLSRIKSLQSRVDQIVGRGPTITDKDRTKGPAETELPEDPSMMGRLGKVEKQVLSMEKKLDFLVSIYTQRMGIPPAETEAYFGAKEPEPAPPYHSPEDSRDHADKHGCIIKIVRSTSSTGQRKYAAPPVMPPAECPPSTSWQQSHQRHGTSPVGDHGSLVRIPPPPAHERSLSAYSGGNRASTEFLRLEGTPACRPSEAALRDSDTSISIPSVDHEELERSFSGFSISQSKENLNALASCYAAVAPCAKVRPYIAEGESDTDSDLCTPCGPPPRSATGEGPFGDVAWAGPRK
For the molecule `O=C(COc1ccc(Br)cc1Cl)NC(=S)N1CCc2ccccc21`, the activity change vs negative control is 9.4%.
In the case of `CCC1CCCCN1C(=S)NC(=O)c1cccc([N+](=O)[O-])c1` (stereo not given) it was 55.4%.
Then `O=S(=O)(Nc1ccc(O)c2ccccc12)c1ccc(F)cc1`, with 1.7%; and `CCCOc1ccc(C(=O)NNC(=S)NC(=O)c2cccs2)cc1`, with -12.7% (active).
Then `Cc1cc([N+](=O)[O-])c(C)cc1-c1ccc(/C=N/NC(=O)Cn2nnnc2N)o1`, with 19.5%; and `OC(CNCCc1ccc(C(F)(F)F)cc1)COc1cccc2ccccc12` (stereo not given), with -18.2% (active); and `O=C(CN1C(=O)COc2ccccc21)NCCCN1CCOCC1`, with 6.2%.
Turning to `COc1ccc(-c2cc(C(=O)N3CCCC3)no2)cc1OC`, the activity change vs negative control is 24%.
Consider `Cc1ccc(C(C)NC(=O)c2ccc3c(c2)OCO3)cc1C` (stereo not given), for which the activity change vs negative control was 58.4%.
Then `Cn1ncc2c(NNC(=O)c3ccc(O)cc3)ncnc21`, with -3.1% (active); and `S=c1nc(SCc2ccccc2)[nH]c2ccccc12`, with 95.4%; and `Cc1ccccc1NC1=NC(=S)N(c2ccccc2)C12CCCCC2`, with 39.1%.
In the case of `CCOc1cccc(C(=O)Nc2ccc3[nH]ncc3c2)c1` it was 15.6%.
For the molecule `S=c1nc(Cc2ccccc2)[nH]c2ccccc12`, the activity change vs negative control is 98.8%.
Then `COc1ccc(C(=O)O)cc1S(=O)(=O)Nc1cccc(C(F)(F)F)c1`, with 8%; and `CC(=O)Nc1ccccc1C(=O)C(=O)Nc1ccccc1`, with -2% (active).
In the case of `Cc1ccc(C(C)C)c(OCc2n[nH]c(=S)o2)c1` it was 32.2%.
Then `COCCn1c(=S)[nH]c2sc3c(c2c1=O)CCC(C)C3` (stereo not given), with 81%.
As to `S=C(N/N=C/c1ccccc1Cl)Nc1cccc(Cl)c1Cl`, the activity change vs negative control is 30.4%.
For `O=c1c2ccccc2[nH]c(=S)n1CCC1=CCCCC1`, the activity change vs negative control is 49.3%.
Then `S=c1[nH]cc(Cc2ccccc2)s1`, with 25.1%; and `CCN(CC)C(=S)NC(=O)c1ccc(OC)c(Br)c1`, with 16.8%.
Then `CCN(CC)c1ccc(NC(=S)NC(=O)c2cccs2)cc1`, with 18.4%; and `Oc1ccc(Cl)cc1C1=NNC(c2cccs2)C1` (stereo not given), with 36.9%.
In the case of `CCOC(=O)/C(C)=N/NC(=O)c1cccc([N+](=O)[O-])c1` it was 36.5%; in that of `COc1cccc(C(=O)NNC(=O)C(=O)Nc2cccc3ccccc23)c1`, 91%; in that of `CCOC(=O)C1=C(N)Oc2cc(O)ccc2C1c1cccnc1` (stereo not given), -1.7% (active).
Turning to `Cc1ccc(-c2nc3ccccc3c(=O)n2O)cc1`, the activity change vs negative control is 29.3%.
Then `COc1ccc(CS(=O)(=O)CC2(O)CCN(C(=O)c3cccc(C(F)(F)F)c3)CC2)cc1`, with -2.4% (active); and `Cc1ccc2nsnc2c1S(=O)(=O)Nc1cccc2nsnc12`, with 27.1%.
